Inconclusive results are not listed. Calls of active or inactive are those of the source. Calls come from the whole dose curve; as a rule, active = well fitted curve in the direction sought with a large enough effect; inconclusive = small, poorly fitted or top-dose-only effect, or effect the other way, or another doubt; inactive = no such curve, though single readings can be large or run the other way.
Molecular target: Epidermal growth factor receptor (Homo sapiens) (UniProt P00533)
Assay: Assay for Inhibitors of the ERK Signaling Pathway using a Homogeneous Screening Assay: EGFR T790M/L858R Kinase Inhibition
Conditions: series mostly up to 65.8 µM
From the text: qHTS Assay for Inhibitors of the ERK Signaling Pathway using a Homogeneous Screening Assay
NIH Chemical Genomics Center [NCGC]
NIH Molecular Libraries Screening Centers Network [MLSCN]
Assay Submitter (PI): Dr. Wei Zheng, NCGC/NIH
The Ras/extracellular-signal-regulated kinase (ERK) mitogen activated protein (MAP) kinase signaling pathway (ERK1/2 cascade) plays is a key role in transmitting signals from the cell surface to the nucleus (Nishida and Gotoh 1993; Chang and Karin, 2001). The cascade is initiated by the small G-protein Ras, which recruits Raf […], where activation occurs. Alternatively, this pathway can be activated by elevating intracellular cAMP.
Activation of the ERK pathway is essential in increased cell division and cell survival. Sustained and constitutive activation of the ERK pathway, however, has been linked to uncontrolled cell proliferation, increased cell survival, and tumor progression. Thus, the ERK has been as an attractive target for cancer chemotherapy in the past few years (Sebolt-Leopold and Herrera, 2004). […]
The HTRF kinase assay (components supplied as kit by Cisbio) was chosen for the EGFR and EGFR mutant enzyme assays that applied the time resolved fluorescence resonance energy transfer (TR-FRET) principle. […]

Sequence of Epidermal growth factor receptor (Homo sapiens) (P00533 whole entry T790M/L858R, looked up): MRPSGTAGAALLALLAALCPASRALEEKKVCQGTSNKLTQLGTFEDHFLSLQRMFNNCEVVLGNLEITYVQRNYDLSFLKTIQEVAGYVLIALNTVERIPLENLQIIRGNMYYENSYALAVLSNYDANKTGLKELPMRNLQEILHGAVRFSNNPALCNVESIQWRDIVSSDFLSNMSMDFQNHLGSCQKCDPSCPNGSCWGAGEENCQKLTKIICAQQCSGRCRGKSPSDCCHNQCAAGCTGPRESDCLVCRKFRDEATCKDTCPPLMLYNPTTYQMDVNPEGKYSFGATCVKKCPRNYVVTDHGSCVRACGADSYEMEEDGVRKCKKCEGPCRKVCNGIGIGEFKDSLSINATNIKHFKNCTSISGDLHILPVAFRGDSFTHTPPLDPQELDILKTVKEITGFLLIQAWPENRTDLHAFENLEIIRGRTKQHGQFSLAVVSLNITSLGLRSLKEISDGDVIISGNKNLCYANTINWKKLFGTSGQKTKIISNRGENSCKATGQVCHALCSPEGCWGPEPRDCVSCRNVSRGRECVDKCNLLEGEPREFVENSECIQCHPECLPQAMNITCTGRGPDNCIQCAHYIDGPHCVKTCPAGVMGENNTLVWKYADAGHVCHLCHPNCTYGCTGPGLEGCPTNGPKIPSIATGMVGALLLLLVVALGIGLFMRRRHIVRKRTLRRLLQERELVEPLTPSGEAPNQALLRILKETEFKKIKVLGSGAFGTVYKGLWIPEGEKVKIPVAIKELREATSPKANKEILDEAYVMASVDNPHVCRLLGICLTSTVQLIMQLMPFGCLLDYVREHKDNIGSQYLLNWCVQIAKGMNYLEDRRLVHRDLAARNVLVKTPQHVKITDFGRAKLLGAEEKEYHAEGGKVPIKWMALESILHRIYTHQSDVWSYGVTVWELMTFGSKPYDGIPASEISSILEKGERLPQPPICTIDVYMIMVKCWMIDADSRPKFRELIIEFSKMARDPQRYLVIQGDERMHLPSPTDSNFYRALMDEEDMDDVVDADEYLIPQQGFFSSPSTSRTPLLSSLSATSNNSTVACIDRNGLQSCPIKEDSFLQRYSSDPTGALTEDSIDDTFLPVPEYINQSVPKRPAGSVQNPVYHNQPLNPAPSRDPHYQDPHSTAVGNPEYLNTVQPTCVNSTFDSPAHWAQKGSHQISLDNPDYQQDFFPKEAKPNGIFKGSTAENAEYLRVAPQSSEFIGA

Row | SMILES | outcome
1 | Cc1nc2c(=O)n(C)c(=O)nc-2n(C)n1 | inactive
2 | CN1CCN(c2cccc3c2C(=O)c2ccccc2C3=O)CC1 | inactive
